# The campaign covered roughly 16,000 compounds. About 70 (0.4%) were called active. Shown is part of a subset that was picked to be rich in actives. Unmarked numbers belong to inactive results. Rule as the data show it: active = inhibition above about 50%; inactive = the rest.
# Biological target: Kappa-type opioid receptor (Homo sapiens) (UniProt P41145)
# Experiment: antagonists of human kappa opioid receptor OPRK1, Maybridge library (AID 652031)
# Conditions: OPRK1 cells, antagonist mode, fluorescence readout; at 9 µM; active compounds read high
# Chain of Kappa-type opioid receptor (Homo sapiens) (P41145 whole entry, looked up): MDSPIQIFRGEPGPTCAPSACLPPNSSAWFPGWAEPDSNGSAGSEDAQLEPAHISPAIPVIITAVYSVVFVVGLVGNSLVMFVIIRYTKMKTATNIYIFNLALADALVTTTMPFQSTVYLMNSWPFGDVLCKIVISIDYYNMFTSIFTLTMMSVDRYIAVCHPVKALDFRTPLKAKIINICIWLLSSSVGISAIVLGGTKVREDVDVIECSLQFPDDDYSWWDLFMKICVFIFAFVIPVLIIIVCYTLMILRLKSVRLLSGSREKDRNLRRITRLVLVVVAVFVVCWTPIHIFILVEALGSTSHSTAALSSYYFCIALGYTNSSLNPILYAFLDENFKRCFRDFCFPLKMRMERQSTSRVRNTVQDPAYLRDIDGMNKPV
row,SMILES,inhibition
1,Oc1ccccc1C=NCCCN=Cc1ccccc1O,-15.8%
2,CCCN(CCC)S(=O)(=O)c1ccc(C(=O)Oc2c(C)cccc2OC)cc1,-3.1%
3,CO/N=C(/C)c1ccc2c(c1)CCO2,10.8%
4,Cc1nc(-n2cccc2)sc1C(=O)N/N=C/c1ccccc1Cl,33.9%
5,Cc1ccc(S(=O)(=O)NC(=O)NNc2ncnc3scc(-c4ccccc4)c23)cc1,-34.5%
6,Cc1nc(C(F)(F)F)ccc1C(=O)NCCNc1ncccc1C(F)(F)F,-36.9%
7,O=C(Cn1nnc2ccccc21)NCCSCc1ccco1,6.7%
8,O=[N+]([O-])c1ccc(CSc2nc3cc(Cl)c(F)cc3[nH]2)cc1,-10.8%
9,Clc1cncc(Cl)c1N/N=C/C1CC2C=CC1C2 (stereo unspecified),1.3%
10,O=C(Nc1ccc(F)cc1OC(F)(F)F)N1CCC(O)CC1,-18%
11,O=C(Nc1ccccc1C(F)(F)F)N1CCCC1c1cccnc1 (stereo unspecified),-12.3%
12,CCOC(=O)/C(C#N)=C/NNc1c(C)csc1C(=O)OC,8.8%
13,Clc1ccc(CO/N=C/c2nc3ccccc3s2)cc1,16.1%
14,N#C/C(=C\c1cccn1S(=O)(=O)c1ccccc1)C(=O)c1ccccc1,7.4%
15,O=C(CSc1nnc(-c2ccncc2)o1)N1CCc2ccccc21,-5.6%
16,O=c1oc2ccc(Cl)cc2cc1-c1ccc([N+](=O)[O-])cc1,-18.5%
17,O=C(Nc1ccc(OCc2ccccc2)cc1)Nc1ccc2c(c1)C(=O)OC2,-8.9%
18,CCCS(=O)(=O)c1csc(C(=O)OC)c1N/N=C/c1cccs1,-24.1%
19,COC(=O)c1ccc(/C=C2\C(=O)Nc3ccccc32)n1-c1ccc(F)cc1,84.7% (active)
20,O=[N+]([O-])c1cc(C(F)(F)F)ccc1OCCO,6.7%
21,CC(C)(C)c1cc(NC(=O)/C(C#N)=C/c2cccc(Cl)c2Cl)c(C(N)=O)s1,-7.1%
22,CCCc1nc(N)ncc1C(=O)OCC,-2.5%

row,SMILES,inhibition
1,O=C(CSc1nc2ccccc2o1)N1CCC(n2cccc2)CC1,1.7%
2,CSc1sc(C(N)=O)cc1C#N,6.9%
3,O=C(O)c1nccnc1C(=O)NCCSCc1c(F)cccc1Cl,2.6%
4,CC(=O)OCC(=O)[C@@]1(O)[C@H](C)CC2C3CCC4=CC(=O)C=CC4(C)C3=CCC21C (stereo partly specified),0.2%
5,O=C(N/N=C/c1cccs1)C(=O)Nc1ccc(Cl)c(Cl)c1,-4.8%
6,O=C(O)C1CCC1C(=O)Nc1nnc(C2CC2)s1 (stereo unspecified),7.5%
7,Cn1cnc(S(=O)(=O)Nc2ccc3[nH]ccc3c2)c1,-0.5%
8,Cc1ccc(S(=O)(=O)NNC(=S)NC(C)(C)C)cc1,-0.7%
9,NC(N)=N/C(N)=N/c1nnc(C(F)(F)F)s1,13.1%
10,Cn1c(=O)c2c(ncn2Cc2nnc(-c3ccccc3)o2)n(C)c1=O,-5.9%
11,O=C(NNC(=S)Nc1ccccc1Cl)c1ccc(OC(F)(F)F)cc1,19.8%
12,CCSC(=O)NCc1ccccc1,-12.7%
13,CN(C)c1cc(-c2cc(Cl)sc2Cl)oc(=O)c1Cl,-5%
14,Cc1oc(-c2ccc(Cl)cc2)cc1C(=O)O/N=C(\N)Cc1nc2cccnc2n1C1CC1,-10.9%
15,N#C/C(=C\c1sccc1Oc1ccccc1)S(=O)(=O)c1ccc(C(F)(F)F)cn1,-9.5%
16,COc1ccc(/C=N/Nc2nc(C)cc(=O)[nH]2)c(OC)c1,10.6%
17,Cc1ccc(C(=O)N2CCN(c3cccc4[nH]ccc34)CC2)cc1,2.5%
18,CCOC(=O)CN1C(=O)/C(=C\c2ccc(C)o2)N=C1c1ccccc1,3.1%
19,CCN(CCN1C(=O)CCC1=O)c1cccc(NC(C)=O)c1,-3.7%
20,O=C(O)CC1(CC(=O)Nc2ccccc2-n2cccn2)CCCCC1,6.9%
21,N#Cc1c(C2CCCCC2)[nH]c(=S)[nH]c1=O,-2.7%
22,CCOC(=O)Cn1sc2nc(C)cc(C)c2c1=O,-8.2%

row,SMILES,inhibition
1,CC1(C)CC(=O)C(N=Nc2c(F)cccc2F)=C(O)C1,-7.3%
2,O=C(CSC1=NCCc2ccccc21)Nc1ccc(F)cc1F,-6.1%
3,Cn1nc(C(C)(C)C)c(NC(=O)c2sccc2Cl)c1C(C)(C)C,-1.9%
4,O=S(=O)(CCSc1ccccc1NS(=O)(=O)c1cccs1)c1ccc(Cl)cc1,-16.4%
5,CC(OC(=O)c1cccc(Cl)c1)c1ccc[n+](C)c1 (stereo unspecified),1.5%
6,CN(n1cnc2ccccc2c1=O)S(=O)(=O)c1cc(Cl)sc1Cl,4.5%
7,CCOC(=O)NC(=O)/C(=C/NC(C)C)C(=O)OCC,5.6%
8,CC(=O)OCc1ccc(COC(C)=O)c(OC(C)=O)c1OC(C)=O,-15.9%
9,CC(C)NC(=O)NNc1c(Cl)cncc1Cl,4.6%
10,O=C(Nc1ccccc1)N1CCN(Cc2ccccc2)CC1,8.5%
11,CN(C)c1cccc2c1c(NC(=O)Nc1ccc(OCc3ccccc3)cc1)nn2C,60.6% (active)
12,O=[N+]([O-])c1ccc(CSc2nnc(-c3ccncc3)o2)cc1,-7.8%
13,Nc1ccccc1SC(C[N+](=O)[O-])c1ccccc1 (stereo unspecified),10.6%
14,COc1ccc(/C(C)=N/Nc2c([N+](=O)[O-])cc(C(F)(F)F)cc2[N+](=O)[O-])cc1CC#N,-23.7%
15,O=c1cc(-c2ccccc2)cc(-c2ccccc2)o1,-11.3%
16,COC(=O)/C=C/c1cn(C2OCC(CO)C2O)c(=O)[nH]c1=O (stereo unspecified),-22%
17,O=c1c2c(nc3nc[nH]n13)CCC2,-20.2%
18,CC(C)n1c(SCC(=O)c2cccc([N+](=O)[O-])c2)nc2cc(C(F)(F)F)ccc21,-1.6%
19,O=[N+]([O-])c1ccc(N2CCSCC2)cc1O,3.6%
20,COc1cccc2cc(C(=O)O)oc12,19.9%
21,COC(=O)c1ccccc1NC(=O)c1ccc(Oc2cc(Cl)cc(Cl)c2)o1,-7%
22,N#Cc1ccc(OS(=O)(=O)c2cc(C(F)(F)F)cc(C(F)(F)F)c2)cc1,-5.9%

# Source: PubChem BioAssay AID652031 (The Scripps Research Institute Molecular Screening Center, 2013)
